Assay results from PubChem BioAssay (Tox21).
Inconclusive results are not listed. Active and inactive are the calls of the source. The call rests on the fitted dose curve; in most records, active means well fitted inhibition curve with a large enough effect in the repeat runs; inconclusive means weak or mixed curves; inactive means no such curve, though single readings can be large or run the other way.

The molecules below were run against Cytochrome P450 3A4 (Homo sapiens) (UniProt P08684) (assay: Cytochrome P450 Family 3 Subfamily A Member 4 (CYP3A4) small molecule antagonists: luciferase reporter qHTS assay (AID 1671201; further: nearly all actives have a fitted effect of over 50% in size)). Conditions: P450-Glo CYP3A4 enzyme, luciferin luminescence, 1 h; series mostly up to 115 µM; activity change, negative = inhibition: at the top concentration.
Sequence of Cytochrome P450 3A4 (Homo sapiens) (P08684 whole entry, looked up): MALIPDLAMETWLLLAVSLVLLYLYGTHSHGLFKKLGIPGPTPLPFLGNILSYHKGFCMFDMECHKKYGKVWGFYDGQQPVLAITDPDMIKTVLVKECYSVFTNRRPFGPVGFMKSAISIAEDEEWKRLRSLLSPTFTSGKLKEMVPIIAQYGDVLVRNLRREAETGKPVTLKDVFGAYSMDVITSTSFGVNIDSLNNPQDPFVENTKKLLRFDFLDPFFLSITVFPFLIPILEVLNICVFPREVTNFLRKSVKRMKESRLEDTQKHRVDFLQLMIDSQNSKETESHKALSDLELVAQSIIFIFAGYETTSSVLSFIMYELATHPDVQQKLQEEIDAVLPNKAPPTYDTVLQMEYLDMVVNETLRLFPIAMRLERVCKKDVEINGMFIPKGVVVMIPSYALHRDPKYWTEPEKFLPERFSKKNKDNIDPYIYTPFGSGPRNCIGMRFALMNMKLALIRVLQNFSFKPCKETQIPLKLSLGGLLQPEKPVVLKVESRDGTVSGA
How it was run: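 P450-Glo CYP3A4 system with proluciferin substrate; compounds preincubated 10 min RT with enzyme-substrate mix, then NADPH regeneration added for 1 h RT. Detection reagent 20 min, luminescence read as relative luminescence units.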
On the % scale 0 is the no-effect control and ±100 the full control effect; potency means the concentration at half of the fitted maximal effect.

| SMILES | activity change, negative = inhibition | Potency |
| --- | --- | --- |
| Cc1ccc(C=O)cc1 | 9.65% [at 52.9 µM] (inactive) |  |
| O=C1OC(O)C(C(Cl)Cl)=C1Cl (stereo not given) | 12.6% (inactive) |  |
| Cc1cc(C)c(O)c(C(C)(C)C)c1 | -24.3% (inactive) |  |
| COc1cc(C(C)C)ccc1C | -0.0855% [at 23.6 µM] (inactive) |  |
| CN1CC[C@H](c2c(O)cc(O)c3c(=O)cc(-c4ccccc4Cl)oc23)[C@H](O)C1 | 2.18% [at 52.9 µM] (inactive) |  |
| CN(C/C=C/c1ccccc1)Cc1cccc2ccccc12 | 56.7% [at 52.9 µM] (inactive) |  |
| Cc1cc(F)ccc1-c1cc(N2CC[C@@H](O)[C@H]2CO)ncc1N(C)C(=O)C(C)(C)c1cc(C(F)(F)F)cc(C(F)(F)F)c1 |  | 3.12 µM (active) |
| Oc1ccc(Cl)cc1C1CCCC1 | -20.3% (inactive) |  |
| S=C1NC=NC2N=CNC12 (stereo not given) | 41.3% (inactive) |  |
| CC(C)(C)c1cc(CCC(=O)OCCSCCOC(=O)CCc2cc(C(C)(C)C)c(O)c(C(C)(C)C)c2)cc(C(C)(C)C)c1O |  | 4.9 µM (active) |
| CC(C=O)c1ccccc1 (stereo not given) | -17.8% (inactive) |  |
| C/C=C/C(=O)C1=C(C)C=CCC1(C)C | 3.15% (inactive) |  |
| [Cl][Eu]([Cl])[Cl] | 4% (inactive) |  |
| Cc1ccc(S(=O)(=O)C(I)I)cc1 |  | 39.9 µM (active) |
| CCCCCCCCCCCC(=O)Cl | 75.9% (inactive) |  |
